32 compounds from PubChem BioAssay (NCATS) can be followed below.

Results filed as inconclusive are left out. Entries that show only a call come without a potency. Activity calls are given as the source filed them. Unless noted, calls follow the shape of the full dose curve.

System in one experiment: not listed separately
As to the kind of experiment: S16 Schwann cell PMP22 intronic element beta-lactamase assay (AID 624044). Also: nearly all actives have a fitted effect of over 15% in size. Also: potency is read from the fitted curve at half-maximal effect. As to conditions: S16 rat Schwann cells, PMP22 element beta-lactamase FRET, 24 h; series mostly up to 38.3 µM. Put shortly:
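Beta-lactamase reporter under a PMP22 intronic regulatory element in stable S16 rat Schwann cells; 24 h compound exposure. 460 nm blue signal normalized between DMSO (0%) and potassium clavulanate, with 535 nm FRET tracking viability; curves classed by r2 and response.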
Take `Cn1cc[nH]c1=S`: the Potency entry is “inactive”.

With `CC(C)(C)C(=O)C(Oc1ccc(Cl)cc1)n1ccnc1` (stereo not drawn), the Potency entry was “inactive”.

Regarding `CNCCC(Oc1ccc(C(F)(F)F)cc1)c1ccccc1` (stereo not drawn), the Potency result is “inactive”.

Take `Oc1ccc(C(O)CNCCCCCCNCC(O)c2ccc(O)c(O)c2)cc1O` (stereo not drawn): the Potency result is “inactive”.

For `Cc1ccc(C(C)C)cc2c(C)ccc1-2`, the Potency entry is “inactive”.

As to `CC(CN1c2ccccc2Sc2ccccc21)N(C)C` (stereo not drawn), the Potency entry was “inactive”.

Take `CN1CCN(C2Cc3ccccc3Sc3ccc(Cl)cc32)CC1` (stereo not drawn): the Potency result was “inactive”.

As for `CC1(C)[C@@H]2CC[C@@]1(C)C(=O)C2`, the Potency is 9.99 µM (active).

For `NC(=O)N/N=C/c1ccc([N+](=O)[O-])o1`, the Potency result was “inactive”.

Turning to `OCc1cc(C(O)CNCCCCCCOCCCCc2ccccc2)ccc1O` (stereo not drawn), the Potency entry is “inactive”.

With `Oc1cccc(O)c1`, the Potency result is “inactive”.

As to `CN(C)CCCN1c2ccccc2Sc2ccc(Cl)cc21`, the Potency result is “inactive”.

With `COC(=O)C1=C(C)NC(C)=C(C(=O)OC)C1c1ccccc1[N+](=O)[O-]`, the Potency result was “inactive”.

On to `CC(=O)NC(Cc1ccccc1)C(=O)O` (stereo not drawn), for which the Potency result was “inactive”.

As to `CCN(CC)CCNC(=O)c1c(C)[nH]c(/C=C2\C(=O)Nc3ccc(F)cc32)c1C`, the Potency entry is “inactive”.

As to `CSc1ccc2c(c1)C(N1CCN(C)CC1)Cc1ccccc1S2` (stereo not drawn), the Potency result was “inactive”.

On to `O=C(O)c1ccccn1`, for which the Potency result was “inactive”.

Turning to `[Cl][In]([Cl])[Cl]`, the Potency entry was “inactive”.

As for `CCN(CC)CCNC(C(=O)OCCC(C)C)c1ccccc1` (stereo not drawn), the Potency result is “inactive”.

Turning to `COc1ccc(Cl)cc1C(=O)NCCc1ccc(S(=O)(=O)NC(=O)NC2CCCCC2)cc1`, the Potency result is “inactive”.

As to `CCCCCCCCCCCCOS(=O)(=O)O`, the Potency entry was “inactive”.

`CCOc1ccc2ccccc2c1C(=O)N[C@@H]1C(=O)N2[C@@H]1SC(C)(C)[C@@H]2C(=O)O`: the Potency entry is “inactive”.

Consider `NC(=O)NNc1ccccc1`, for which the Potency entry was “inactive”.

With `CCCc1c(OCCCCc2nn[nH]n2)ccc(C(C)=O)c1O`, the Potency result is “inactive”.

Another experiment deals with Glutaminase kidney isoform, mitochondrial (Homo sapiens) (UniProt O94925). As to the kind of experiment: qHTS for Inhibitors of Glutaminase (GLS): LOPAC Validation (AID 624146; active = well fitted inhibition curve with a large enough effect;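 also: glutamate product detected by oxidase and peroxidase coupled Amplex red fluorescence gain; nearly all actives have a fitted effect of over 60% in size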). The note with it: glutaminase enzyme activity inhibition; series mostly up to 46.1 µM. Put shortly: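 Enzyme dispensed in phosphate buffer (45 mM, pH 8.2, 0.02% Tween-20), compounds pinned in, then 1 mM L-glutamine solution and the glutamate oxidase–HRP–Amplex Red mix added; fluorescence read immediately and again after 30 min at room temperature.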
Chain of Glutaminase kidney isoform, mitochondrial (Homo sapiens) (O94925 whole entry, looked up, canonical isoform): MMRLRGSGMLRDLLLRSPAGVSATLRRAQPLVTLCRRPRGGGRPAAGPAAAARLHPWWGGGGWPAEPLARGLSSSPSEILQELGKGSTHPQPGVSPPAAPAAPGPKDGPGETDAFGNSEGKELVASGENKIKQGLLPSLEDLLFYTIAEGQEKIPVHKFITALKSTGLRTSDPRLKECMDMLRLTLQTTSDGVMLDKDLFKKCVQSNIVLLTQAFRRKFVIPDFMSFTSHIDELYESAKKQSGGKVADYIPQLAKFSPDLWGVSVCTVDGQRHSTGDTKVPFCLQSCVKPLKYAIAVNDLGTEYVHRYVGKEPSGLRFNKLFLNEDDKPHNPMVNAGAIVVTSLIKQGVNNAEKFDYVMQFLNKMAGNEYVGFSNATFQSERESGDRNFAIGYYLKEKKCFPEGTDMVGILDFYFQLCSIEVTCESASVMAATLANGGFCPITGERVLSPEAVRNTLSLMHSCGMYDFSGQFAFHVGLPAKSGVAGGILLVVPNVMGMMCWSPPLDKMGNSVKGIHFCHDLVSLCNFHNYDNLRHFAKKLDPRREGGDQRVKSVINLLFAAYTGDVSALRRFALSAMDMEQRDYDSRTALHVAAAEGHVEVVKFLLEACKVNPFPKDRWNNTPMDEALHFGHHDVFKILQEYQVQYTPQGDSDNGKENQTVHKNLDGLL
In general terms: In qHTS, concentration-response curves come from the screen itself.
Consider `NC(N)=NCCC[C@H](N)C(=O)O`, for which the Potency result was “inactive”.

For `CNCCC(Oc1ccc(C(F)(F)F)cc1)c1ccccc1` (stereo not drawn), the Potency result was “inactive”.

For `CN1CCN(C2Cc3ccccc3Sc3ccc(Cl)cc32)CC1` (stereo not drawn), the Potency result was “inactive”.

Take `CC1=C(CC(=O)O)c2cc(F)ccc2/C1=C\c1ccc(S(C)(=O)=O)cc1`: the Potency entry is “inactive”.

Turning to `OCc1cc(C(O)CNCCCCCCOCCCCc2ccccc2)ccc1O` (stereo not drawn), the Potency entry was “inactive”.

As for `CN(C)CCCN1c2ccccc2Sc2ccc(Cl)cc21`, the Potency result was “inactive”.

`CSc1ccc2c(c1)C(N1CCN(C)CC1)Cc1ccccc1S2` (stereo not drawn): the Potency entry was “inactive”.

Turning to `N=c1c[n+](N2CCOCC2)[n-]o1`, the Potency entry was “inactive”.

For `CN(C)CC[C@@H](c1ccc(Cl)cc1)c1ccccn1`, the Potency result is “inactive”.

`Nc1cc(=O)[nH]c(N)n1`: the Potency result is “inactive”.

As for `CCN(CC)CCCC(C)Nc1c2ccc(Cl)cc2nc2ccc(OC)cc12` (stereo not drawn), the Potency entry was “inactive”.

On to `COc1ccc(Cl)cc1C(=O)NCCc1ccc(S(=O)(=O)NC(=O)NC2CCCCC2)cc1`, for which the Potency entry is “inactive”.

As to `CCCn1cnc2c1c(=O)n(CCCCC(C)=O)c(=O)n2C`, the Potency entry is “inactive”.

Turning to `CC(CN(C)C)CN1c2ccccc2CCc2ccccc21` (stereo not drawn), the Potency entry is “inactive”.
